The values below come from PubChem BioAssay.

The target in assay [1] is Nuclear receptor coactivator 1 (Homo sapiens) (UniProt Q15788). Description: NCOA1 GAL4-fusion reporter inhibition – cell-based, luminescence, quadruplicate, confirmation (AID 588820).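 Also: 0% = DMSO wells and 100% = gossypol 36 µM treated wells.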 As to conditions: HEK293 GAL4-SRC1 luciferase reporter, at 3.6 µM, stronger effect = higher value.
A short description of assay [2]: repression of VP16-driven luciferase reporter – cell-based, luminescence, high throughput, counter-screen for SRC1 inhibitor project (AID 588824; in the data active = inhibition above about 25%). As to conditions: cell-based VP16 transactivation luciferase luminescence; at 3.6 µM; stronger effect = higher value.

SMILES strings stand for the structures. Values without a mark were called inactive. Activity calls are given as the source filed them.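 The calls were made as follows, unless noted: active = mean inhibition above 46.68%, the untreated control wells mean plus 3 SD; inactive = the rest.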

Sequence of Nuclear receptor coactivator 1 (Homo sapiens) (Q15788 whole entry, looked up, the tested form may be a part): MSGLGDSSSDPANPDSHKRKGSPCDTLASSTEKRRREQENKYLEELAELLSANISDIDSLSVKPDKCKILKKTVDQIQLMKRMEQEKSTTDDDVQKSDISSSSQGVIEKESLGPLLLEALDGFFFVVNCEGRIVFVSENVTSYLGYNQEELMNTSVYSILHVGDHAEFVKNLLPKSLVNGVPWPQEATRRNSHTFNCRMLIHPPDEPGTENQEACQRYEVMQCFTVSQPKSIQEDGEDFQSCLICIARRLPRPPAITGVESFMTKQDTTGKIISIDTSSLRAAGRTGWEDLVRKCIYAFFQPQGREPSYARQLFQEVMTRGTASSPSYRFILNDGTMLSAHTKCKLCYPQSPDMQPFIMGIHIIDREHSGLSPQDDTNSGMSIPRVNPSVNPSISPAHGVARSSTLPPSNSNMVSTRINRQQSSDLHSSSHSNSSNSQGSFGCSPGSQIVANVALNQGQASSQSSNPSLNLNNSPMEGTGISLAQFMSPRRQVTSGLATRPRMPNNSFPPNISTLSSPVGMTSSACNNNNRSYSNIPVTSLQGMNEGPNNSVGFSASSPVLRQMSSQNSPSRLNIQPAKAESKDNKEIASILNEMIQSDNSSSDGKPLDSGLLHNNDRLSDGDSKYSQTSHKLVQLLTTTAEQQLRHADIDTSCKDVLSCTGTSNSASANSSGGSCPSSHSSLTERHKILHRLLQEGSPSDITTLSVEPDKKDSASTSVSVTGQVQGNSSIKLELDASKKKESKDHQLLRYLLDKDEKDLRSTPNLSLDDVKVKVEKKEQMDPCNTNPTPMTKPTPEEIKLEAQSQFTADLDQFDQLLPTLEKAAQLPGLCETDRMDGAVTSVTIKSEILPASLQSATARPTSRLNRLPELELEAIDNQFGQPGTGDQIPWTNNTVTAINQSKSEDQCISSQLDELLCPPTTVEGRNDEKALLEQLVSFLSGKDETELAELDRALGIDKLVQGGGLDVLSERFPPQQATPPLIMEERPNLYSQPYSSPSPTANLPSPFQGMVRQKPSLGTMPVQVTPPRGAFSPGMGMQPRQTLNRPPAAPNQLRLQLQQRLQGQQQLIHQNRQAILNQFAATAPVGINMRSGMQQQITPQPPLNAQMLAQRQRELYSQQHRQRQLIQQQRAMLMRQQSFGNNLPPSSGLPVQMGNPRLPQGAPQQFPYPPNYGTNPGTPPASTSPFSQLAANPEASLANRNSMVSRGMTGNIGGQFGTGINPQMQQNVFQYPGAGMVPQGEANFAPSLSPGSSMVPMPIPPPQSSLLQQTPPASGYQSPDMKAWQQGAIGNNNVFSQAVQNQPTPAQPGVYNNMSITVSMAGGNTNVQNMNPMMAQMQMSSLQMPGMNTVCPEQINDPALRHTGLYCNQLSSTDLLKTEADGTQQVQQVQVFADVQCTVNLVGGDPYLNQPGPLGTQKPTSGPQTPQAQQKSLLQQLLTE

Consider `O=C(COc1ccc([N+](=O)[O-])cc1)Nc1ccccc1C(=O)NC1CC1`, for which the inhibition was 2.87% in assay [1] and -1.57% in assay [2].
The matching figures for `O=C(c1ccccc1)c1sc(Nc2ccc3c(c2)OCO3)nc1-c1ccccc1`: 13.9% and 18.1%.
As for `COc1ccc(CN2CCN(C(=O)CCC(=O)Nc3nnc(C(F)(F)F)s3)CC2)cc1F`, the inhibition was -1.74% in assay [1] and -4.2% in assay [2].
For `COc1cc(C(=O)Nc2cccc(-c3cn4cccnc4n3)c2)cc(OC)c1OC` the same measures were -27.4% and -27.3%.
The matching figures for `CCCCCCn1c(NCC)nc2c1c(=O)n(C)c(=O)n2C`: -1.77% and 35.5% (active).
For `Cc1ccoc1C(=O)NCCNC(=O)c1occc1C` the same measures were -20.6% and -15.1%.
Take `Cc1cc(OCC(O)CN2CCc3ccccc3C2)cc(C(C)C)c1` (centres undefined): the inhibition is -16.6% in assay [1] and -6.97% in assay [2].
For `COc1ccc(Nc2nc(-c3cccs3)nc3ccccc23)cc1S(=O)(=O)N1CCOCC1` the same measures were -30.8% and -9.26%.
Consider `Cc1ccc(-c2c[n+]3c(n2-c2ccccc2)CCC3)cc1`, for which the figures for the inhibition in assay [1] and in assay [2] were 10.5% and 20.3%, respectively.
For `COc1cc(OC)c(OC)cc1/C=C1\CC(C)C/C(=C\c2cc(OC)c(OC)cc2OC)C1=O` (centres undefined) the same measures were -33.6% and 2.73%.
For `NS(=O)(=O)c1ccc(CCNC(=O)c2ccc(C#CC3(O)CCCCC3)cc2)cc1` the same measures were -44% and -3.61%.
For `CSc1nc(N)nc2c1ncn2CC(=O)N1CCN(Cc2c(C)cc(C)cc2C)CC1` the same measures were -3.22% and 34.5% (active).
As for `COc1ccc(C)cc1S(=O)(=O)N1CCCC(N2CCN(c3ccccc3)CC2)C1` (centres undefined), the inhibition is 2.59% in assay [1] and 6.89% in assay [2].
For `CC(NC(=O)CSc1nc2ccccc2n1C)c1ccccc1` (centres undefined) the same measures were 0.06% and -11.7%.
The matching figures for `Cc1ccc(C)c(NC(=O)CCc2ccc(C)o2)c1`: 5.55% and -2.65%.
Take `Cc1cc2c(NCc3ccccc3)ncnc2s1`: the values for the inhibition in assay [1] and in assay [2] were 5% and 18.8%, respectively.
As for `COc1ccc(CNC(=O)c2cccc(S(=O)(=O)N3CCCCC3)c2)cc1OC`, the results for the inhibition in assay [1] and in assay [2] were -20.1% and 30.6% (active), respectively.
For `COc1ccc(Cc2nnc(NC(=O)c3cc(OC)c(OC)c(OC)c3)s2)cc1OC` the same measures were -22.8% and -17.4%.
The matching figures for `Cc1ccc(S(=O)(=O)NCCC2=CCCCC2)cc1`: -5.59% and 7%.
For `CCCCC(=O)Nc1cccn2ncnc12`, the inhibition was 24.7% in assay [1] and 14.8% in assay [2].
For `C[C@H](N)c1nnc(SCC(N)=O)o1` the same measures were -1.81% and -12.9%.
For `COc1ccc(C(=O)NNC(=O)C(=O)N2CCCCC2)cc1OC` the same measures were -5.24% and -0.82%.
For the molecule `O=C(Nc1ccccc1N1CCOCC1)c1cc(-c2ccncc2)nc2ccccc12`, the inhibition is -29.7% in assay [1] and 2.98% in assay [2].
Turning to `COc1cccc(CNC(=O)C2CCCN(S(C)(=O)=O)C2)c1` (centres undefined), the values for the inhibition in assay [1] and in assay [2] were -0.5% and 8.47%, respectively.
The matching figures for `C=C1C(=O)O[C@@]23[C@H]1CC[C@@H](C)[C@@H]2CC[C@@]1(C)O[C@@H]31`: 1.63% and 7.69%.
For the molecule `O=C(NC(=S)Nc1cccc(Cl)c1N1CCCCC1)c1ccco1`, the inhibition in assay [1] is -11.6%; in assay [2] it was 7.26%.
The matching figures for `Cc1cc(OC(C)C(=O)Nc2ccncc2)ccc1Cl` (centres undefined): -0.51% and 7.56%.
The matching figures for `COc1ccc(-c2cc(C(=O)NCCCN3CCOCC3)c3ccccc3n2)cc1OC`: -12.4% and -2.84%.
For `CCOC1(OCC)OC(c2ccccc2)=C(C#N)C(C=Cc2ccccc2)C1(OCC)OCC` (centres undefined) the same measures were 0.8% and 4.67%.
Regarding `Cc1c(C(=O)N/N=C/C(C)C)[nH]c2ccc([N+](=O)[O-])cc12`, the results for the inhibition in assay [1] and in assay [2] were 17.2% and 14.8%, respectively.
The matching figures for `CCN(CC(=O)Nc1c(F)cccc1F)C(=O)Cc1csc(-c2ccccc2)n1`: -10.5% and -7.28%.
Regarding `CC(C)Oc1ccc(C(=O)Nc2nc3ccccc3[nH]2)cc1`, the inhibition in assay [1] is -74.9%; in assay [2], -39.4%.
Take `COC(=O)c1ccc(/C=N\NC(=O)CC(=O)NCCc2ccccc2)cc1`: the inhibition in assay [1] was -1.47%; in assay [2], -15.5%.
Turning to `CC1CCN(C(=O)Cn2c3ccc(F)cc3c3nc4n(c(=O)c32)CCCS4)CC1`, the inhibition was 4.67% in assay [1] and 3.44% in assay [2].
For the molecule `Cc1ccc(NS(=O)(=O)c2ccc(C(=O)NC3CCN(Cc4ccccc4)CC3)cc2)cc1`, the inhibition in assay [1] is -9.12%; in assay [2] it was 24.2%.
For `Clc1ccc(C2NCCc3sccc32)cc1` (centres undefined) the same measures were -22% and 8.67%.
Take `Cc1csc2ncnc(NCCc3ccccn3)c12`: the inhibition in assay [1] is -2.8%; in assay [2], 21.8%.
